Results on 40 molecules are retold here after PubChem BioAssay (NCATS).

Inconclusive results are not listed. Activity calls are given as the source filed them. Calls follow the shape of the dose curve; as a rule, active = well fitted activation curve with a large enough effect; inconclusive = small, poorly fitted or top-dose-only effect; inactive = flat fitted curve, though single readings scatter.

This test can be described thus: qHTS for Activators of Parkin Expression: LOPAC Validation Assay (NLuc Reporter) (AID 720572). The settings on record: Parkin promoter NanoLuc reporter cells, luminescence, percent of positive control, DMSO as zero; series mostly up to 46.1 µM. From the text: Parkin is an E3 ubiquitin ligase localized in the cytosol of cells expressed in many tissues, including brain, skeletal muscle, heart and liver tissues. One hour after stress induction by mitochondrial uncouplers (which mimic mitochondria damage by decreasing the mitochondrial inner membrane electrochemical gradient that is used to produce ATP), Parkin translocates from the cytosol to mitochondria in many cultured cell types, including neurons and HeLa cells. Administration of other mitochondrial poisons, such as Paraquat and azide in cells lacking mitochondrial DNA (mtDNA), induces Parkin translocation to mitochondria. […] It was proposed that Parkin (together with Pink1) mediates a mitochondrial quality control pathway to maintain organelle population fidelity by removing damaged mitochondria. Understanding the normal physiologic role of Parkin (and Pink1) may uncover novel treatment strategies for sporadic Parkinson's disease patients with mutation in these genes.
A cell based qHTS in 1536 well format was developed assess modulation of Parkin expression using a neuronal cell line that stably expresses a stably expresses a luminescent coincidence reporter (FLuc and NLuc reporters) behind the Parkin promoter. The LOPAC library is used to validate the assay for quantitative high-throughput screening. The data herein reports the signal from the NLuc reporter. An increase in this signal = activation of Parkin expression. For this assay , a positive control normalized signal increase corresponding to a high quality qHTS curve class in both luminescent channels is the desired outcome for this assay.
NIH Chemical Genomics Center [NCGC]
NIH Molecular Libraries Probe Centers Network [MLPCN]
Assay Submitter (PI): Richard Youle, National Institute of Neurological Disorders and Strokes (NINDS), NIH
[1] Narendra, D., et al., Parkin is recruited selectively to impaired mitochondria and promotes their autophagy. J Cell Biol, 2008. 183(5): p.
[2] Suen, D.F., et al., Parkin overexpression selects against a deleterious mtDNA mutation in heteroplasmic cybrid cells. Proc Natl Acad Sci U S A, 2010. […] 11835-40.
[3] Cheng K, Inglese J. A coincedence reporter-gene system for high-throughput screening. Nat Methods. 2012: 9(10);937
Five microliters (1,500 cells/well) of the Parkin coincidence reporter cells were seeded to 1536 well assay plates (Greiner Catalog # 789173-F) and incubated at 37 C, 5% CO2 for 24 hours. Compounds (23 nL) were pinned using the Kalypsys robotic system equipped with 1536 pin head adaptor in 7-point dose response. The assay plates were incubated for additional 24 hr at 37 C, 5% CO2 followed by a volume reduction in each well to 2 uL using an automated plate washer/aspirator. Following the volume reduction,2 uL of FLuc detection reagent and plates were incubated for 10 minutes at room temperature. The FLuc luminescence signal was obtained using the PerkinElmer ViewLux plate imager and then 2 uL of NanoLuc detection reagent was added to the plates. After another 10 minute incubation, NanoLuc signal was obtained using the PerkinElmer ViewLux plate imager as before. Data from each channel was normalized to DMSO (neutral control) and the positive control compounds (100%).
Regarding `CS(=N)(=O)CC[C@H](N)C(=O)O` (stereo not given in full), the call was inactive. Take `CC[C@@]1(O)C(=O)OCc2c1cc1n(c2=O)Cc2cc3ccccc3nc2-1`: the outcome was inactive.

Regarding `CC[C@@H](C(N)=O)N1CCCC1=O`, the result was inactive.

With `Oc1ccc2c3c1O[C@H]1c4[nH]c5c(c4C[C@@]4(O)[C@@H](C2)N(CC2CC2)CC[C@]314)C[C@@]1(O)[C@H]2Cc3ccc(O)c4c3[C@@]1(CCN2CC1CC1)[C@H]5O4`, the molecule was classed as inactive. For `Cc1c(C(=O)c2cccc3ccccc23)c2cccc3c2n1[C@H](CN1CCOCC1)CO3` the value was “inactive”; for `c1ccc(C2(c3ccccc3)CC2C2=NCCN2)cc1` (stereo not given), “inactive”. For `O=C(O)CC[N+](=O)[O-]` the value was “inactive”; for `S=C(NC1CCCCC1)N1CCC(c2cnc[nH]2)CC1`, “inactive”; for `COC(=O)[C@@H](N)CCCN=C(N)N[N+](=O)[O-]`, “inactive”. For `CC(=O)[C@H]1CCC2C3CC[C@H]4C[C@H](O)CC[C@]4(C)C3CC[C@@]21C` (stereo not given in full) the value was “inactive”; for `CN[C@@H]1C[C@@H](c2ccc(Cl)c(Cl)c2)c2ccccc21`, “inactive”; for `CC(C)NC(C)Cc1ccc(I)cc1` (stereo not given), “inactive”. As for `NC(N)=NOCCC(N)C(=O)O` (stereo not given), the result was inactive.

With `CC(=O)NCCc1c[nH]c2ccccc12`, the molecule was classed as inactive. For `NCCc1c[nH]c2ccc(O)cc12` the value was “inactive”; for `C[N+]1(C)C2CCC1CC(OC(=O)C(CO)c1ccccc1)C2` (stereo not given), “inactive”; for `COc1ccc2c(c[n+](C)c3c4cc5c(cc4ccc23)OCO5)c1OC`, “inactive”. For `CC(Cc1ccc(O)cc1)NCC(O)c1cc(O)cc(O)c1` (stereo not given) the value was “inactive”; for `NC(=NCCC[C@H](N)C(=O)O)N[N+](=O)[O-]`, “inactive”; for `CNCCc1ccc(O)c(O)c1`, “inactive”. For `CNCCc1c[nH]c2ccc(O)cc12` the value was “inactive”; for `C/C=C(/C)C(=O)O[C@H]1C(C)=C2[C@H]([C@@H]1OC(=O)CCCCCCC)[C@@](C)(OC(C)=O)C[C@H](OC(=O)CCC)[C@@]1(O)[C@H]2OC(=O)[C@@]1(C)O`, “inactive”; for `NC(=O)CN1CC(O)CC1=O` (stereo not given), “inactive”. As to `O=C(O)[C@@H]1CCN1`, the molecule was called inactive. For `CCCN1CCC[C@H](c2cccc(O)c2)C1` the value was “inactive”; for `Cc1nccc2c1[nH]c1ccccc12`, “inactive”. For `c1ccc(CCCN2CCN(CCOC(c3ccccc3)c3ccccc3)CC2)cc1` the value was “inactive”; for `O=C1CCCN1CC#CCN1CCCC1`, “inactive”. For `CCCN(CCC)C1CCc2ccc(O)cc2C1` (stereo not given) the value was “inactive”. Take `NC1CCc2cc(O)c(O)cc2C1` (stereo not given): the molecule was classed as inactive.

For `C[C@@H](N)Cc1cnc[nH]1`, the outcome was inactive. Consider `Cn1cnc(CCN)c1`, for which the molecule was called inactive.

As for `O=C(O)Cc1cnc[nH]1`, the outcome was inactive. For `Clc1cnc(Oc2ccc(Oc3ncc(Cl)cc3Cl)cc2)c(Cl)c1` the value was “inactive”. For `CN1C2CCC1CC(OC(=O)c1cc(Cl)cc(Cl)c1)C2` (stereo not given) the value was “inactive”; for `C[C@]12CCC3C(CC[C@H]4C[C@H](O)CC[C@]34C)C1CC[C@@H]2C(=O)CO` (stereo not given in full), “inactive”. With `COc1cc(C(O)CN)ccc1O` (stereo not given), the result was inactive.

For the molecule `NC(CP(=O)(O)O)C(=O)O` (stereo not given), the molecule was called inactive.

Take `C=CCN1CC[C@]23CCCCC2[C@H]1Cc1ccc(O)cc13` (stereo not given in full): the result was inactive. For `NCc1cc(=O)[nH]o1` the value was “inactive”.
